# Results filed as inconclusive are left out. Unmarked numbers belong to inactive results. Activity calls are given as the source filed them. Calls follow the shape of the dose curve; as a rule, active = well fitted inhibition curve with a large enough effect in the repeat runs; inconclusive = weak or mixed curves; inactive = no such curve, though single readings can be large or run the other way.
# Target: Cytochrome P450 2C19 (Homo sapiens) (UniProt P33261)
# Assay: Cytochrome P450 Family 2 Subfamily C Member 19 (CYP2C19) small molecule antagonists: luciferase reporter qHTS assay (AID 1671197); also: nearly all actives have a fitted effect of over 65% in size
# Conditions: P450-Glo CYP2C19 enzyme, luciferin luminescence, 1 h; series mostly up to 115 µM; activity change, negative = inhibition: at the top concentration
# Excerpt: National Center for Advancing Translational Sciences [NCATS]
# U.S. Environmental Protection Agency [EPA]
# National Institutes of Environmental Health Sciences [NIEHS]
# National Toxicology Program [NTP]
# U.S. Food and Drug Administration [FDA]
# Cytochrome P450 (CYP) enzymes are membrane-bound hemeproteins that play a key role in metabolism of drugs and xenobiotics. Evaluation of the effect of chemicals on CYP isozymes is useful to minimize the adverse drug reactions and toxicities in drug development process. Tox21 chemicals were tested for their effect on CYP enzyme activities by using P450-Glo (TM) screening systems (Promega Corporation, Madison, WI). These systems provide a luminescent method containing proluciferin substrates and are converted to luciferin products by CYP isozymes. The luciferin products formed are detected with a luciferin detection reagent, and the amount of light produced is proportional to CYP activity. P450-Glo (TM) CYP2C19 screening system (Catalog. No. V9880) was used to detect the compounds that interfere in CYP2C19 activity. The positive control compound used for CYP2C19 assay is ketoconazole (Sigma-Aldrich, St. Louis, MO).
# Tox21 Assay Protocol Summary:
# Two ul of enzyme-substrate mix was dispensed into medium binding white/solid 1536-well plates (Greiner Bio-One North America Inc., Monroe, NC) using a BioRaptr Flying Reagent Dispenser (FRD, Beckman Coulter, Brea, CA). Compounds dissolved in DMSO and positive control (ketoconazole) were transferred to the assay plates at 23 nl using a Pintool station (Wako, San Diego, CA). The assay plates were incubated at room temperature for 10 min. Then 2 ul of NADPH regeneration solution was added to each well of the assay plates using an FRD and incubated at 37C for 1 h. The reaction was stopped by adding 4 ul of detection reagent using an FRD and after 20 min incubation at room temperature the luminescence signal was measured using a ViewLux plate reader (Perkin Elmer, Shelton, CT). Data were expressed as relative luminescence units.
# % is scaled to controls: 0 for no effect and ±100 for the full control effect; potency is read from the fitted curve at half-maximal effect.
# Chain of Cytochrome P450 2C19 (Homo sapiens) (P33261 whole entry, looked up): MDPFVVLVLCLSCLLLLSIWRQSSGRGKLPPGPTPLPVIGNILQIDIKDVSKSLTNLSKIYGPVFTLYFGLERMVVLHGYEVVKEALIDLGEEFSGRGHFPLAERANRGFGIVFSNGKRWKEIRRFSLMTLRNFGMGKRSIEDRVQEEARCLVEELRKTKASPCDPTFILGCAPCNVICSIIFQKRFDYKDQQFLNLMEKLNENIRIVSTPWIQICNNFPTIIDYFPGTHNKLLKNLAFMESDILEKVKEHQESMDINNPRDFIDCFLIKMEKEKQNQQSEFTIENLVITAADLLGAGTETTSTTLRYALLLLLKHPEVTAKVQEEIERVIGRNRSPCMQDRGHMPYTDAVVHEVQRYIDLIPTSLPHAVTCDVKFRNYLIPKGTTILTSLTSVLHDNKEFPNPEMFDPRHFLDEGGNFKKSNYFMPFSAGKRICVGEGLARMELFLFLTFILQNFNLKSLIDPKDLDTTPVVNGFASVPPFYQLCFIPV
Structure (SMILES),Potency,"activity change, negative = inhibition"
CCCCOc1cc(C(=O)NCCN(CC)CC)c2ccccc2n1,34.7 µM (active),
COc1ccccc1N1CCN(CCCNc2cc(=O)n(C)c(=O)n2C)CC1,,26.1% [at 52.9 µM]
CCC(=O)Nc1ccc(O)cc1,,18.6% [at 52.9 µM]
FC(F)(F)c1ccccc1,,33.1%
COc1cc(Cl)ccc1Cl,,10.5%
O=c1[nH]c(=O)n([C@H]2C[C@H](O)[C@@H](CO)O2)cc1C(F)(F)F,,-8.2% [at 52.9 µM]
CCN(CC)CCNC(=O)COc1ccc(Cl)cc1,,14.8% [at 52.9 µM]
CS(=O)(=O)c1ccc([C@@H](O)[C@@H](CF)NC(=O)C(Cl)Cl)cc1,21.9 µM (active),
C[C@]12C(=O)OC(=O)[C@H]1[C@H]1C=C[C@@H]2C1,,11.2%
COC(C)CCO (stereo not given),,3.54%
CCOc1ccc2nc(N)sc2c1,22.3 µM (active),
CCCCCCCCCC#N,,-16.7%
CCOC(=O)c1cc(=O)c2c(OCC(COc3cccc4oc(C(=O)OCC)cc(=O)c34)OC(=O)[C@@H](N)CCCCN)cccc2o1,,-6.7% [at 52.9 µM]
CN1CCC[C@@H]1Cc1c[nH]c2ccc(CCS(=O)(=O)c3ccccc3)cc12,,-25.9% [at 52.9 µM]
Cc1cc(NS(=O)(=O)c2ccc(N)cc2)nc(C)n1,,23% [at 52.9 µM]
CCCC1CCC(=O)O1 (stereo not given),,-3.33%
Nc1ccc(Oc2ccc(N)c(N)c2)cc1,20 µM (active),
O=C1CCN(c2ccccc2)N1,80 µM (active),
CCCCCCOc1ccc(N)cc1,2 µM (active),
Cc1nc(N)nc(N)c1-c1ccc(Cl)c(Cl)c1,,0.376% [at 52.9 µM]

Structure (SMILES),Potency,"activity change, negative = inhibition"
CCCCCCCCOC(=O)CCCCCCCCC(=O)OCCCCCCCC,,26.7%
CC(C)C(=O)OC/C=C/c1ccccc1,39.9 µM (active),
N#Cc1ccc(C(c2ccc(C#N)cc2)n2cncn2)cc1,13.3 µM (active),
C=CCCCCCCCCO,,26%
NS(=O)(=O)c1cc(-c2nn[nH]n2)c(NCc2cccs2)cc1Cl,,9.61% [at 52.9 µM]
O=C1C=CC(=O)O1,,-14.1%
C=CC1CO1 (stereo not given),,14.7%
CC(C)CCCCCCc1ccc(OCCOCCO)cc1,,-12.6%
CC(C)c1ccccc1,,-2.74%
O=C(CCCl)NCc1ccccc1,,-3.94% [at 52.9 µM]
Oc1ccccc1F,,-5.5%
CCOc1ccccc1N,22.3 µM (active),
COc1ccc(Nc2ccc(OC)cc2)cc1,2.29 µM (active),
COC(=O)c1ccc(OC)cc1,,-7.49%
CCOC(=O)CS,82 µM (active),
CC(C)O,,-14.5%
Clc1cccc(-c2cc(Cl)cc(Cl)c2)c1,30.6 µM (active),
O=C1CCCCC1C1CCCCC1 (stereo not given),,5.88%
CCC(=O)O[C@]1(C(=O)SCF)[C@H](C)C[C@H]2[C@@H]3C[C@H](F)C4=CC(=O)C=C[C@]4(C)[C@@]3(F)[C@@H](O)C[C@@]21C,,-0.102% [at 52.9 µM]
CCOc1ccc(OCC)c(Cl)c1,,14.9%

# Source: PubChem BioAssay (Tox21)
